Screening results as filed in PubChem BioAssay.
TRPML1 agonist: qHTS for Agonists of the Human Mucolipin Transient Receptor Potential 1 (TRPML1); Mucolipin-1 (Homo sapiens), Q9GZU1; activation, % (concentration not given with the values); AID 624414, 2012; 0.12% of 410,000 active; TRPML1-expressing cells, Ca2+ dye fluorescence, FDSS; further: 0% is about no effect
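Cells: TRPML1-DL, 1X Tet inducer, ~16 h at 37 degrees C/5% CO2. Dye: ABD Ca8 no-wash + quencher, 45-90 min RT. Read: 10 s baseline, compound add, 110 s agonist phase; 54-4 EC80 (4uM final), 110 s antagonist phase.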
BRCA1 expr up: qHTS Assay to Identify Small Molecule Activators of BRCA1 Expression. Potency, µM (highest dose often 46.1 µM), for the others: top-dose activation, actives largely listed as activators. 1.1% of 380,000 active. AID 624202, 2012. MCF7-BRCA1-FFLuc reporter, luminescence, 48 h; response scale: scaled: vehicle 0%, 10 µM genistein 100%; active means well fitted activation curve with a large enough effect; inconclusive means small, poorly fitted or top-dose-only effect; inactive means no such curve, though single readings can be large or run the other way; further: potency means the concentration at half of the fitted maximal effect; nearly all actives have a fitted effect of over 80% in size
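48 h compound treatment of MCF7-BRCA1-FFLuc cells (phenol-red free MEM, 37 °C), then 15 min with luciferase substrate and luminescence imaging.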
TRPML1 inh: qHTS for Inhibitors of the Human Mucolipin Transient Receptor Potential 1 (TRPML1) | Mucolipin-1 (Homo sapiens), Q9GZU1 | TRPML1-inducible cells, Ca2+ dye fluorescence, FDSS; active compounds read low; inhibition of EC80 agonist-evoked calcium signal | activity change, negative = inhibition, % (test concentration not listed) | 0.02% of 390,000 active; in the data active means activity change below about -50%; inconclusive means between about -30% and that limit;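 further: stimulus is agonist 54-4 at its EC80 concentration; on the % scale 0 is the no-effect control and ±100 the full control effect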
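Calcium fluorescence in TRPML1-DL cells induced overnight with Tet: a 110 s read after compound pin addition, then a 110 s antagonist read after challenge with 54-4 at 4 uM final (EC80).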
PKM2 activator: qHTS Assay for Activators of Human Muscle isoform 2 Pyruvate Kinase | AID 1631, 2009 | purified PKM2, Kinase-Glo ATP luminescence, activation; response scale: 0% is enzyme alone, no compound | Pyruvate kinase PKM (Homo sapiens), P14618 | Potency, µM (titrated, usually from 57.5 µM), for the others: top-dose activation, hits mostly activators | 0.34% of 260,000 active; active means well fitted activation curve with a large enough effect; inconclusive means small, poorly fitted or top-dose-only effect; inactive means no such curve, though single readings can be large or run the other way; further: potency means the concentration at half of the fitted maximal effect; on the % scale 0 is the no-effect control and ±100 the full control effect; nearly all actives have a fitted effect of over 55% in size
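Kinase-Glo luminescence reports ATP generated from ADP (0.1 mM) and PEP (0.5 mM) by purified hPK-M2 after 1 h at room temperature, pH 7.2 imidazole buffer; intermediate enzyme activity allows detecting inhibitors and activators.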
IL-2 act: qHTS of IL-2 Activators. IL-2 activation reporter assay, cell-based qHTS; stimulated with anti-CD3/CD4/CD28 beads; in transgenic mouse T cells. activation, % (series mostly up to about 46 µM). 0.065% of 360,000 active; further: 0% is about no effect
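EGFP and DsRed fluorescence is measured by plate cytometry in unstimulated transgenic mouse T cells exposed to compound for 60 minutes, then stimulated 18 hours at 37 degrees C with anti-CD3/anti-CD4 beads plus anti-CD28.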
TSG101-PTAP inh: qHTS Assay for Iinhibitors of HIV-1 Budding by Blocking the Interaction of PTAP/TSG101 | Fluorescence polarization, FITC-PTAP peptide / Tsg101 binding | 340,000 tested, under 10 active | Potency, µM (top dose mostly 115 µM), for inactives: top-dose activity change, negative = inhibition, hits mostly inhibitors | Tumor susceptibility gene 101 protein (Homo sapiens), Q99816; active means well fitted inhibition curve with a large enough effect in the main read-out, with a control signal flat, not every such curve was filed as active; inconclusive means small, poorly fitted or top-dose-only effect, or effect the other way, or a change in a side signal; inactive means no such curve, though single readings can be large or run the other way; further: potency means the concentration at half of the fitted maximal effect; % of control where 0% means no effect
Target sequence (Q99816 whole entry, looked up): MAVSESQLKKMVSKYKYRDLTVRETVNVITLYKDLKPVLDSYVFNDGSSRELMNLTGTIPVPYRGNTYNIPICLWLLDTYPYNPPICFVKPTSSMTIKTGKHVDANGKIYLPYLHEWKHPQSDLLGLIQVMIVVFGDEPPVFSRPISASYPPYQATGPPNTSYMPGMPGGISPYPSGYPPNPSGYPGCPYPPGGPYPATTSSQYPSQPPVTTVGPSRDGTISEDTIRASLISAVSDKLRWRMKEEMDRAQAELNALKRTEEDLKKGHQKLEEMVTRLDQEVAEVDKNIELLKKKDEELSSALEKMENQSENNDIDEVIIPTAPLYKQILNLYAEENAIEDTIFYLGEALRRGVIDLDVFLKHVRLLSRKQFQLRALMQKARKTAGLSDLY
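Compounds were pin-transferred onto Tsg101 binding domain (10 uM final) in HEPES pH 7.5 buffer, then FITC-PTAP peptide was added at 50 nM final. After 20 min at RT, polarization reported peptide displacement across a qHTS concentration series.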
An asterisk follows results filed as active; ? = inconclusive; . = no result shown; ! = not active in a repeat. An excerpt weighted towards active compounds, which were near 1.3% of everything screened. Unless noted, no stated cut-off is given here; in the data, active means activation above about 50%; inconclusive means mostly about 30% to 49%; inactive means weaker than that.

SMILES	TRPML1 agonist	BRCA1 expr up	TRPML1 inh	PKM2 activator	IL-2 act	TSG101-PTAP inh
COc1cccc(-n2c(=O)c3ccccc3n3c(=S)[nH]nc23)c1	-0.7	-25.0%	-50.7*	-18.4%	-0.2	-1.7%
CC(C)(C)c1ccc(C(=O)C[n+]2ccccc2Cl)cc1	-0.3	7.94µM*	.	.	.	.
CCCCCCCCCCCCCCCC[n+]1ccc(C)cc1	5.6	.	.	.	.	.
COc1ccccc1NC(=O)c1sc2nc3c(c(C(F)(F)F)c2c1N)CN(C(C)=O)CC3	2.0	.	12.8	.	.	.
CCn1c(=O)c(=O)n(CC)c2cc(S(=O)(=O)Nc3cccc(OC)c3)ccc21	0.9	3.6%	-5.7	?	-1.8	-2.1%
CCCC(=O)OCc1cnc(C)c2oc(=O)c(C(=O)Nc3ccccc3)cc12	1.9	15.1%	13.6	.	.	.
O=C(Nc1ccccc1O)c1ccc(NC(=O)C2CC2)cc1	-0.5	1.78µM*	33.3	-4.0%	-3.8	0.1%
CCC(=O)N1CCC(c2ccc(OC)cc2)=N1	6.0	11.2µM*	-0.7	-6.5%	-0.9	-4.2%
CC1CCC(NC(=O)C2COc3ccccc3O2)CC1 (stereo not given)	-0.2	10µM*	-14.8	.	-0.6	-1.6%
N#C/C(=C\c1ccc(Cl)c([N+](=O)[O-])c1)c1ccccn1	-0.6	-95.9%	3.9	-14.9%	0.1	5.7%
COc1ccc(NC(=O)CN(C)S(=O)(=O)c2ccc3c(c2)c(=O)n(C)c(=O)n3C)cc1	0.2	8.3%	-87.2*!	.	-3.1	-5.9%
CC(=O)Nc1ccc(S(=O)(=O)Nc2nnc(C(C)(C)C)s2)cc1	0.0	0.7%	-6.1	15.8µM*	0.9	-1.2%
CC(C)(C)c1ccc(O)c(N=Cc2cccc([N+](=O)[O-])c2)c1	-0.4	27.7%	.	.	.	.
COCCn1c(N)c(C#N)c2nc3ccccc3nc21	-0.5	0.7%	-6.8	3.4%	-3.0	-7.8%
c1cc2c3c(c1)CCCN3CCC2	-0.2	.	.	.	.	.
C#CCNC(=O)C[C@@H]1C[C@@]2(C(=O)OCC)CCCC=C2N(Cc2ccc3c(c2)OCO3)C1=O	63.0*	2.1%	.	.	0.1	.
Cn1cnnc1Sc1cc(N2CCN(S(=O)(=O)c3ccccc3)CC2)ccc1[N+](=O)[O-]	6.1	-24.9%	5.5	0.224µM*	-1.4	-17.5%
Cc1ccnc(NC(=O)Nc2cccc(F)c2)n1	4.0	1µM*	21.5	-9.0%	-1.6	-3.8%
O=C(CCC(=O)OCC(=O)c1ccc(Cl)cc1)Nc1ccc(Oc2ccccc2)cc1	0.9	.	-8.5	.	.	.
Cc1ccsc1/C=C(\CC(=O)O)c1nc2ccccc2o1	-0.8	7.94µM*	22.5	-5.6%	-2.0	-2.9%
C/C(=N/NC(=O)c1cccc(N2CCCC2=O)c1)c1ccc(Br)cc1	0.9	30.2%	19.7	2.0%	-2.4	-5.9%
CN(C)c1ccc(/C=C/c2cc(=O)[nH]c3ccccc23)cc1	-0.4	14.0%	.	.	.	.
CC(=O)Nc1sc(/C(C#N)=C/c2ccc(Cl)c(Cl)c2)nc1-c1ccc(C)cc1	75.2*	-28.5%	?	-22.0%	5.0	?
CC(C)(C)n1ncc2c(=O)n(Cc3ccc(F)cc3Cl)cnc21	8.0	.	-9.2	.	.	.
CCOC(=O)c1ccccc1NC(=O)c1nn(C)c2c1COc1ccccc1-2	0.7	.	-5.4	.	.	.
SMILES	TRPML1 agonist	BRCA1 expr up	TRPML1 inh	PKM2 activator	IL-2 act	TSG101-PTAP inh
O=C(NC1CCCCC1)c1cnn2c1NC(=C1CC1)C=C2C(F)F	-0.7	-12.3%	.	.	.	.
CN(C)/C=C1\C(=O)N(c2ccc(Cl)cc2)CS1(=O)=O	-0.4	7.94µM*	-1.5	-0.9%	0.0	-3.6%
NC(=O)c1c(NC(=O)C2COc3ccccc3O2)sc2c1CCN(Cc1ccccc1)C2 (stereo not given)	1.2	-21.9%	1.9	-0.9%	400.7*	?
CCOC(=O)c1c(-c2ccc(C)o2)csc1NC(=S)NC(=O)c1ccccc1Br	0.4	-89.7%	14.1	3.16µM*	-4.2	.
CCOc1cccc(C(=O)NNC(=O)C2C3C=CC(C3)C2C(=O)O)c1 (stereo not given)	-0.9	5.1%	-6.9	-4.3%	-3.7	-3.2%
Oc1cccc2c(CC(O)c3c[nH]c4ccccc34)ccnc12 (stereo not given)	0.3	.	.	.	.	.
CNc1nc(-c2ccc3c(c2)CCN3C(=O)c2ccccc2F)c(C)s1	-0.2	?	-12.1	4.3%	-1.9	2.1%
O=C(NCC1CCCO1)C1CCN(C(=O)c2ccc(Cl)cc2)CC1 (stereo not given)	-0.1	-61.6%	-5.9	8.5%	-0.7	-0.2%
CSc1nc(-c2ccco2)nn1C(=O)Cc1ccccc1	-0.4	5.6%	-2.2	0.9%	0.7	-3.3%
CCOC(=O)CSc1nc2cc(C)ccc2cc1C#N	5.4	12.2%	17.1	1.2%	24.1	-13.5%
COc1cc(/C=N/N=C2/NC(=O)C(CC(=O)O)S2)ccc1OCc1cccc(Cl)c1 (stereo not given)	0.0	11.2µM*	-2.2	-22.2%	0.5	-4.7%
Cc1ccc2c(CNCc3ccco3)cc(=O)oc2c1	-0.4	7.94µM*	2.6	12.1%	-0.5	-8.6%
Cc1ccc(/C=N/NC(=O)c2ccoc2C)s1	-0.2	?	-6.1	-46.9%	-1.7	-0.5%
c1coc(-c2nc(-c3ccncc3)no2)c1	-0.8	3.16µM*	16.8	-12.2%	0.1	-1.3%
CC(=O)c1sc(NC(=O)c2ccccc2C)nc1C	-0.3	12.6µM*	2.7	-12.0%	0.4	4.0%
C1=C(CCNc2ncnc3nc[nH]c23)CCCC1	-1.0	6.31µM*	1.4	-0.5%	-1.3	-5.7%
CC(=O)Nc1ccc(NC(=O)CSc2ccc(-c3cccnc3)nn2)cc1	-0.1	-4.1%	-14.5	3.1%	0.4	-2.7%
CN(C)c1ccc(C=NN2CCCCCC2)cc1	-0.4	7.94µM*	0.8	.	0.2	-3.5%
COC(=O)c1ccc(COC(=O)c2ccc(SC)cc2OC)cc1	7.3	8.91µM*	15.6	2.0%	-0.9	-3.6%
Cc1ccc(S(=O)(=O)/N=c2\ccc(Cl)cn2C(F)F)cc1	0.2	32.2%	11.5	25.1µM*	0.6	-1.5%
